{"source": "paper PMC4552634", "about": "“A New Set of Chemical Starting Points with Plasmodium falciparum Transmission-Blocking Potential for Antimalarial Drug Discovery” (PLoS ONE, 2015)", "note": "Out of some 13,000 compounds screened, about 3,200 (25%) showed an effect of 50% or more. Some of the results follow.", "data": [{"tested_on": "P. falciparum stage V gametocytes", "set-up": "BacTiter-Glo ATP luminescence viability of purified stage V gametocytes in 384-well plates, per cent inhibition versus DMSO", "settings": "48 h, 5 µM; inhibitor", "units": {"% Inhibition": "%"}, "values": [{"smiles": "O=C(Nc1ccc(-c2cccc(-c3nc4ccc(F)cc4[nH]3)c2)cc1)Nc1ccc(Cl)c(Cl)c1", "note": "[TCMDC-133282]", "% Inhibition": -9.249}, {"smiles": "O=C(NOCCCCOc1ccc(Cl)c(Cl)c1)c1ccccc1", "note": "[TCMDC-131761]", "% Inhibition": -3.28}, {"smiles": "CC(C)c1cccc(OCC2CCN(c3ccc(C(=O)Nc4ccccc4)cn3)CC2)c1", "note": "[TCMDC-134261]", "% Inhibition": 7.313}, {"smiles": "CCCc1cc(Cc2cnc(N)nc2N)cc(OC)c1OC", "note": "[TCMDC-137647]", "% Inhibition": 0.312}, {"smiles": "COc1cc(C(=O)N2CCOC(CCN3CCC4c5ccccc5CC43)(c3ccc(Cl)c(Cl)c3)C2)cc(OC)c1OC", "note": "(stereo not drawn) [TCMDC-135567]", "% Inhibition": -73.24}, {"smiles": "C=Cc1ccc(-c2c(C)[nH]c(C)c(Br)c2=O)cc1", "note": "[TCMDC-135433]", "% Inhibition": 58.24}, {"smiles": "CCn1ccc2c(N3CCCCS3(=O)=O)cc(C(=O)N[C@@H](Cc3ccccc3)[C@H](O)CNC3CCCCC3)cc21", "note": "[TCMDC-135314]", "% Inhibition": 53.3}, {"smiles": "O=C(NCC1CCN(CC2CCCCC2)C1)c1cc(-c2cccc(C(F)(F)F)c2)cs1.O=C(O)C(F)(F)F", "note": "(stereo not drawn) [TCMDC-134422]", "% Inhibition": 101.5}, {"smiles": "CC(C)(C)OC(=O)NCc1ccc(Nc2nnc(-c3cccc(OCC(=O)NCc4cc(C(F)(F)F)cc(C(F)(F)F)c4)c3)o2)cc1", "note": "[TCMDC-134993]", "% Inhibition": 101.9}, {"smiles": "CCC(C)NC(=O)Cn1c2ncccc2c(=O)n1-c1ccc(C)cc1", "note": "(stereo not drawn) [TCMDC-124738]", "% Inhibition": -0.9664}, {"smiles": "Cc1cc(OCC2CCN(c3ccc(C(=O)NC4CC4)cn3)CC2)ccc1F", "note": "[TCMDC-134031]", "% Inhibition": 14.38}, {"smiles": "COc1ccc2c(=O)ccn(CCN3CCC(NCc4ccc5c(n4)NC(=O)CS5)CC3)c2c1", "note": "[TCMDC-141809]", "% Inhibition": -63.52}, {"smiles": "CC1CCCN(S(=O)(=O)c2ccc(NC(=O)c3cc(-c4ccccc4O)n[nH]3)cc2)C1", "note": "(stereo not drawn) [TCMDC-125194]", "% Inhibition": -32.46}, {"smiles": "CN(CCc1ccccc1)c1ncc(-c2ccccc2CNCc2ccccc2O)cn1", "note": "[TCMDC-132575]", "% Inhibition": 53.28}, {"smiles": "CCC(CC)(CCC#N)CN(C[C@@H](O)[C@H](Cc1ccccc1)NC(=O)OC(C)(C)C)S(=O)(=O)c1ccc(OC)cc1", "note": "[TCMDC-138270]", "% Inhibition": 4.425}, {"smiles": "CC1(C)N=C(N)N=C(N)N1OCC1COc2ccccc2O1", "note": "(stereo not drawn) [TCMDC-131585]", "% Inhibition": 1.956}, {"smiles": "Cc1nc(C)c(CC(=O)Nc2cccc(-c3cccc(-c4nc5c(C)cccc5[nH]4)c3)c2)s1", "note": "[TCMDC-136997]", "% Inhibition": 6.613}, {"smiles": "O=C(NCc1ccccc1F)c1ccc(N2CCC(NCc3cccc(-n4cccn4)c3)CC2)cc1", "note": "[TCMDC-124670]", "% Inhibition": 2.936}, {"smiles": "COc1cccc(C(=O)Nc2ccc(Nc3nc(C)cc(N(C)C)n3)cc2)c1OC", "note": "[TCMDC-124719]", "% Inhibition": 58.09}, {"smiles": "CCN(CC)c1nc(N)c2c(N)nc3c(c2c1C#N)C(=O)CN3Cc1ccccc1", "note": "[TCMDC-125024]", "% Inhibition": 94.19}, {"smiles": "CCC(C)NC(=O)Nc1ccc(-c2cccc(-c3nc4ccccc4[nH]3)c2)cc1", "note": "(stereo not drawn) [TCMDC-133241]", "% Inhibition": 3.681}, {"smiles": "Cc1ccc(CN2CCC(C(=O)Nc3ccc(-c4cc5ccccc5[nH]4)cc3)CC2)o1", "note": "[TCMDC-124634]", "% Inhibition": -0.9664}, {"smiles": "CCCCCCn1c(Sc2ccc(C#N)c([N+](=O)[O-])c2)nnc1-c1cccs1", "note": "[TCMDC-135586]", "% Inhibition": 11.04}, {"smiles": "CCN(CC)CCCCNc1cc(-c2[nH]c(C(C)(C)C)nc2-c2ccc3cc(OC)ccc3c2)ccn1", "note": "[TCMDC-141246]", "% Inhibition": 101.1}, {"smiles": "CCN(CC)CCNC(=O)c1ccc(N=Cc2c(O)[nH]c3ccc(S(=O)(=O)Cc4c(Cl)cccc4Cl)cc23)cc1", "note": "[TCMDC-135945]", "% Inhibition": 35.17}, {"smiles": "O=C(c1ccc(Cl)cc1)N1CCCC(C(=O)N(Cc2nnc(-c3ccccc3Cl)o2)C2CC2)C1", "note": "(stereo not drawn) [TCMDC-125331]", "% Inhibition": -2.423}, {"smiles": "Cc1cccc(NC(=O)NC2CCN(CCCCCNC(=O)/C=C/c3ccc(Cl)c(Cl)c3)CC2)c1", "note": "[TCMDC-135702]", "% Inhibition": -17.93}, {"smiles": "COc1ccc(-c2cccc(NC(=O)c3ccc(Cl)cc3)c2)cc1CN1CCCN(C)CC1", "note": "[TCMDC-132602]", "% Inhibition": -35}, {"smiles": "OC(CNC1CCCCC1)c1ccc(Cl)c(Cl)c1", "note": "(stereo not drawn) [TCMDC-123990]", "% Inhibition": 75.22}, {"smiles": "O=C(c1ccc([N+](=O)[O-])o1)N1CCN(c2nc3c(Cl)cccc3s2)CC1", "note": "[TCMDC-124316]", "% Inhibition": 86.16}, {"smiles": "N=C(N)CCN(Cc1ccc(Cl)cc1)c1ccc(Cl)cc1", "note": "[TCMDC-131840]", "% Inhibition": 54.29}, {"smiles": "O=C(CCc1cnc[nH]1)Nc1cccc(-c2cccc(-c3nc4ccccc4[nH]3)c2)c1", "note": "[TCMDC-132151]", "% Inhibition": 78.34}, {"smiles": "Clc1cccc(C=NNc2ccnc3ccccc23)c1", "note": "[TCMDC-142057]", "% Inhibition": -48.21}, {"smiles": "Cc1cc(F)ccc1N(c1nc(-c2cc(Cl)ccc2Cl)cs1)C1CCNC1", "note": "(stereo not drawn) [TCMDC-136653]", "% Inhibition": 19.89}, {"smiles": "CC(C)CC1c2[nH]c3ccccc3c2CCN1C(=O)CCc1ccccc1", "note": "(stereo not drawn) [TCMDC-123996]", "% Inhibition": -45.79}, {"smiles": "C#CC(C)(CO)N1CCCC1", "note": "(stereo not drawn) [TCMDC-131372]", "% Inhibition": -4.555}, {"smiles": "CC(=O)c1sc2ccccc2c1O", "note": "[TCMDC-125829]", "% Inhibition": 14.25}, {"smiles": "CCOC(=O)c1[nH]c(-c2ccccc2)nc1NC(=S)NC1CCCCC1", "note": "[TCMDC-131430]", "% Inhibition": 5.591}, {"smiles": "CC(Cc1ccc(CN2CCN(Cc3ccccc3)CC2)cc1)NCC(O)c1cccc(C(F)(F)F)c1", "note": "(stereo not drawn) [TCMDC-131534]", "% Inhibition": 42.03}, {"smiles": "CCOC(=O)c1ccc(NC(=O)N[C@H]2CCN(CCCCCNC(=O)/C=C/c3ccc(Cl)c(Cl)c3)C2)cc1", "note": "[TCMDC-139511]", "% Inhibition": 97.51}, {"smiles": "Cc1cc(C(=O)NCc2ccc(-c3c(C)noc3C)cc2)n(-c2ccccc2)n1", "note": "[TCMDC-133780]", "% Inhibition": 16.41}, {"smiles": "Cc1cccc2[nH]c(-c3ccc(-c4ccc(NC(=O)NCc5cccc(F)c5)cc4)cc3)nc12", "note": "[TCMDC-133294]", "% Inhibition": -5.117}, {"smiles": "O=C(Nc1ccc(Cl)cn1)c1sc2ccccc2c1O", "note": "[TCMDC-124520]", "% Inhibition": -11.35}, {"smiles": "CNCCNCc1cccc(-c2cccc(-c3nc4c(C)cccc4[nH]3)c2)c1", "note": "[TCMDC-132825]", "% Inhibition": 101.1}, {"smiles": "C[C@@H](Oc1cc(-n2cnc3cc(SCCN4CCN(C)CC4)ccc32)sc1C(N)=O)c1ccccc1Cl", "note": "[TCMDC-135452]", "% Inhibition": 29.32}, {"smiles": "O=C(Cc1cnc[nH]1)Nc1cccc(-c2cccc(-c3nc4ccc(F)cc4[nH]3)c2)c1", "note": "[TCMDC-136943]", "% Inhibition": 10.3}, {"smiles": "CC1CN(c2ccc(NC(=O)c3ccsc3)cc2C(=O)N2CCN(Cc3ccc(C(C)(C)C)cc3)CC2)CC(C)O1", "note": "(stereo not drawn) [TCMDC-139281]", "% Inhibition": 17.04}, {"smiles": "Fc1ccc2[nH]c3c(NCCCN4CCOCC4)ncnc3c2c1", "note": "[TCMDC-124555]", "% Inhibition": -45.7}, {"smiles": "CCN(CC)CCCCCNc1c2ccc(Cl)cc2nc2ccc(OC)cc12", "note": "[TCMDC-137514]", "% Inhibition": 94.78}, {"smiles": "CN1CCC(C(=O)N(Cc2ccc(-c3ccc(CNCCc4ccccc4)cn3)cc2)Cc2cccc(F)c2)CC1", "note": "[TCMDC-141553]", "% Inhibition": 18.34}, {"smiles": "COc1ccc2nccc([C@@H](O)CN3CCC(NC/C=C/c4cccnc4)CC3)c2c1", "note": "[TCMDC-140747]", "% Inhibition": -1.69}]}]}
